Experimental findings from article PMC5540273 (PLoS ONE, 2017) are described below.

Test systems include CSNK1A1L; CSNK1A1; CSNK1D; CSNK1E; CSNK1G1; CSNK1G2; CSNK1G3; CSNK2A1; CSNK2A2.
What all share (details): concentration: 1 μM, replicates: in singlicate; n = 1
In the next test the test system is T1, CTK.
T1 construct: gene MATK
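Note: KINOMEscan kinase panel screen.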

Turning to `Cc1nnc(-c2ccc3ncc(-c4ccc(S(C)=O)cc4)n3c2)o1` (centres unmarked), the “%Inh” value in the test with CSNK1A1L worked out at 9%; in the test with CSNK1A1, 7%; with CSNK1D it was 0%; with CSNK1E, 0%; in the test on CSNK1G1 it was 24%; in the test on CSNK1G2, 5%. The “%Inh” value with CSNK1G3 is 0%; with CSNK2A1 it was 0%; in the test on CSNK2A2, 18%; with CTK it was 27%.

On to `Cn1cc(-c2ccc3c(c2)CCN3C(=O)Cc2ccccc2Cl)c2c(N)ncnc21` [GSK2608885], for which the “%Inh” value came to 0% with CSNK1A1L; 0% with CSNK1A1; 11% in the test with CSNK1D; 87% in the test with CSNK1E; 25% with CSNK1G1; 3% in the test on CSNK1G2. Further, the “%Inh” value with CSNK1G3 is recorded as 20%; with CSNK2A1, 0%; with CSNK2A2, 8%; in the test on CTK, 18%.

Take `Nc1nc(-c2ccc3c(N)n[nH]c3c2)cc(N2CCCC2)n1` [GSK2227430]: the “%Inh” value in the test with CSNK1A1L is 0%; with CSNK1A1, 0%; with CSNK1D, 0%; in the test with CSNK1E, 25%; in the test on CSNK1G1, 0%; with CSNK1G2, 0%. In addition, the “%Inh” value in the test on CSNK1G3 is listed as 19%; with CSNK2A1, 0%; in the test with CSNK2A2 it was 4%; with CTK it was 0%.

For the molecule `C[C@@H](Oc1cc(-n2cnc3ccc(NC(=O)NC(C)(C)C)cc32)sc1C(N)=O)c1ccccc1Cl` [GSK346294], the “%Inh” value was found to be 6% with CSNK1A1L; 0% in the test with CSNK1A1; 3% in the test on CSNK1D; 19% with CSNK1E; 0% with CSNK1G1; 0% in the test on CSNK1G2. Besides, the “%Inh” value with CSNK1G3 is 32%; in the test with CSNK2A1 it was 2%; in the test with CSNK2A2, 0%; in the test on CTK it was 0%.

`O=c1cc(N2CCOCC2)nc2n(Cc3cccc4ccccc34)ccn12` [GSK2333389]: the “%Inh” value in the test with CSNK1A1L worked out at 11%; in the test with CSNK1A1 it was 13%; with CSNK1D, 42%; in the test on CSNK1E, 20%; in the test on CSNK1G1 it was 0%; with CSNK1G2, 0%. Besides, the “%Inh” value with CSNK1G3 was 20%; in the test on CSNK2A1 it was 13%; in the test on CSNK2A2 it was 0%; with CTK, 1%.
